M1 ag: human M1 muscarinic receptor agonism. P11229. CHO-K1 hM1, Fluo-8 calcium fluorescence, agonist mode; 0% DMSO, 100% acetylcholine EC100. activation, % at 3 µM. actives 0.33% (n = 360,000);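 active = activation above the run's mean compound activation plus 3 SD, cut at about 16% in these data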;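 note: peak over basal fluorescence ratio within a 140 s kinetic read after compound addition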
Target sequence (P11229 whole entry, looked up): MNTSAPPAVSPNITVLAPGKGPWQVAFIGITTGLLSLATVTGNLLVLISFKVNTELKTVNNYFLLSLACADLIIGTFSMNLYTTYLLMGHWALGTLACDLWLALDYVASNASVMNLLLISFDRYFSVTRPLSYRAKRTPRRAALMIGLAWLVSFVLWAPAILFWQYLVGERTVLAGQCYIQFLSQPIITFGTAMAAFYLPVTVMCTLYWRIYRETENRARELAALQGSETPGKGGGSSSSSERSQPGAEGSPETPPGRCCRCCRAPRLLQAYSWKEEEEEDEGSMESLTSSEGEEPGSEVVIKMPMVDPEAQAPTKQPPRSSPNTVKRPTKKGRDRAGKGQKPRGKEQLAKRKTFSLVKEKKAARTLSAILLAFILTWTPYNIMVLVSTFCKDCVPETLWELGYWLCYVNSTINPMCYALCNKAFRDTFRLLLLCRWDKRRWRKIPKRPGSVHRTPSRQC
M1 PAM parental: M1 PAM counterscreen hit in parental CHO-K1 cells; ATP EC20, Fluo-8 calcium fluorescence; 0% at ATP EC20, 100% at ATP max; activation, % at 3 µM; actives 0.02% (n = 360,000);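 active = activation above the run cutoff, the mean activation of all test compounds plus 3 SD, cut at about 40% in these data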;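 note: peak over basal fluorescence ratio in a 140 s read after ATP addition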
CHO-K1 Ca antag: counter-screen for M1 antagonists: effect in parental CHO-K1 cells; ATP-induced calcium, Fluo-8 fluorescence; inhibition, % at 3 µM; actives 0.6% (n = 360,000); AID 602250;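 active = inhibition above a per-plate cutoff, the plate's mean sample inhibition plus 3 SD, cut at about 24% in these data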;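 note: 0% = DMSO plus EC80 ATP and 100% = DMSO alone without ATP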
CHRM1 PAM: positive allosteric modulators of human M1 muscarinic receptor | activation, % at 3 µM | actives 0.088% (n = 360,000) | CHO-K1 hM1, Fluo-8 calcium fluorescence, ACh EC20; 0% = ACh EC20, 100% = maximal ACh; in the data active = activation above about 19%, passing the limit was not always enough
CHO-K1 Ca ag: M1 agonist counterscreen hit in parental CHO-K1 cells; actives 0.48% (n = 360,000); activation, % at 3 µM; AID 602248; Fluo-8 calcium fluorescence; scaled to maximal ATP response, vehicle zero; in the data active = activation above about 15%;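 note: untransfected CHO-K1 host cells lacking M1 receptor as counterscreen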
CHRM1 antagonist: human CHRM1 antagonism; P11229; CHO-K1 hM1, Fluo-8 calcium fluorescence, ACh EC80 antagonist; inhibition, % at 3 µM; actives 1.3% (n = 360,000);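 active = percent inhibition above its own plate's cutoff, namely the mean of that plate's compound wells plus 3 SD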;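 note: peak over basal fluorescence ratio during 140 s after agonist addition; 0% = ACh EC80 plus DMSO and 100% = DMSO alone without agonist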
An asterisk follows results filed as active. This is a sample that favours compounds with a hit; in the whole collection about 2.3% have one here.

What do the screens show for `O=C(N/N=C/c1ccc(Cl)cc1)c1ccc2nc[nH]c2c1`?
M1 ag: 0; M1 PAM parental: -4; CHO-K1 Ca antag: 5; CHRM1 PAM: -14; CHO-K1 Ca ag: 5; CHRM1 antagonist: 29*

How did COc1ccc(CNc2nc3ccc(C)cc3s2)c(OC)c1OC do in these assays?
M1 ag: 1; M1 PAM parental: -5; CHO-K1 Ca antag: -10; CHRM1 PAM: 1; CHO-K1 Ca ag: 2; CHRM1 antagonist: 3

Results for O=C(c1ccccc1)c1ccc(OCCCN2CCCCC2)cc1 ?
M1 ag: -6; M1 PAM parental: 11; CHO-K1 Ca antag: -6; CHRM1 PAM: -21; CHO-K1 Ca ag: 0; CHRM1 antagonist: 34*

What do the screens show for `COc1ccc(-n2cc(-c3ccccc3)c3c(N4CCOCC4)ncnc32)cc1`?
M1 ag: -4; M1 PAM parental: 11; CHO-K1 Ca antag: -7; CHRM1 PAM: -11; CHO-K1 Ca ag: 6; CHRM1 antagonist: 40*

Results for CCOC(=O)C1(CC2CCCCO2)CCN(C(=O)NCc2ccccc2)CC1 (stereo not drawn) ?
M1 ag: -6; M1 PAM parental: 19; CHO-K1 Ca antag: -4; CHRM1 PAM: 8; CHO-K1 Ca ag: 1; CHRM1 antagonist: 1

Results for CN1CCN(C2=CC3=CC(=C(C#N)C#N)CCC3CC2)CC1 (stereo not drawn) ?
M1 ag: 896*; M1 PAM parental: -25; CHO-K1 Ca antag: 85*; CHRM1 PAM: -28; CHO-K1 Ca ag: 522*; CHRM1 antagonist: 103*

How did Cc1ccc(OCC(=O)c2cc(C)n(Cc3cccs3)c2C)c([N+](=O)[O-])n1 do in these assays?
M1 ag: -2; M1 PAM parental: -11; CHO-K1 Ca antag: 28*; CHRM1 PAM: -11; CHO-K1 Ca ag: 7; CHRM1 antagonist: 20

What do the screens show for `O=C(O)c1cc2c(cc1Cl)N1CCCCCC1=NS2(=O)=O`?
M1 ag: -8; M1 PAM parental: 9; CHO-K1 Ca antag: -5; CHRM1 PAM: 3; CHO-K1 Ca ag: 10; CHRM1 antagonist: 3

What do the screens show for `COc1cccc(-c2cnc(C(O)c3c(C)ccc4ccccc34)[nH]2)c1` (stereo not drawn)?
M1 ag: 9; M1 PAM parental: 2; CHO-K1 Ca antag: 3; CHRM1 PAM: -1; CHO-K1 Ca ag: 20*; CHRM1 antagonist: -1

What do the screens show for `O=C(CN1CCC(NC(=O)c2ccccc2F)CC1)Nc1ccc2c(c1)OCCO2`?
M1 ag: -7; M1 PAM parental: 9; CHO-K1 Ca antag: 7; CHRM1 PAM: 4; CHO-K1 Ca ag: 16*; CHRM1 antagonist: -2

Results for COC(=O)c1cc(OC)nc2ccc(Br)cc12 ?
M1 ag: -1; M1 PAM parental: 9; CHO-K1 Ca antag: -14; CHRM1 PAM: 4; CHO-K1 Ca ag: 1; CHRM1 antagonist: 3

What do the screens show for `COc1ccccc1/C=C/C(=O)Nc1ccc(S(=O)(=O)Nc2cc(C)on2)cc1`?
M1 ag: 0; M1 PAM parental: 7; CHO-K1 Ca antag: -3; CHRM1 PAM: 11; CHO-K1 Ca ag: 0; CHRM1 antagonist: -6

What do the screens show for `COC(=O)c1cccc(NC(=O)CC2C(=O)NCCN2C(=O)c2ccc(F)cc2F)c1` (stereo not drawn)?
M1 ag: -3; M1 PAM parental: 15; CHO-K1 Ca antag: -2; CHRM1 PAM: 1; CHO-K1 Ca ag: 1; CHRM1 antagonist: -9

Results for CCOc1ccc(NC(=O)CSc2ccc(-c3cccnc3)nn2)cc1 ?
M1 ag: -4; M1 PAM parental: -27; CHO-K1 Ca antag: 14; CHRM1 PAM: -7; CHO-K1 Ca ag: 0; CHRM1 antagonist: -5

What do the screens show for `Cc1cc(SCC(=O)NCC(c2cccs2)N2CCOCC2)c(C)cc1Br` (stereo not drawn)?
M1 ag: -2; M1 PAM parental: 6; CHO-K1 Ca antag: -2; CHRM1 PAM: 2; CHO-K1 Ca ag: 4; CHRM1 antagonist: 3

What do the screens show for `CCO[C@H]1OC(C(=O)N2CCOCC2)=C[C@@H](c2ccccc2)[C@@H]1CCCO`?
M1 ag: -9; M1 PAM parental: 15; CHO-K1 Ca antag: -14; CHRM1 PAM: -22; CHO-K1 Ca ag: 1; CHRM1 antagonist: 67*

What do the screens show for `Nc1ncnc2c1ncn2C1OCC(O)C1O` (stereo not drawn)?
M1 ag: 0; M1 PAM parental: 2; CHO-K1 Ca antag: -2; CHRM1 PAM: 3; CHO-K1 Ca ag: 1; CHRM1 antagonist: 2

How did CCc1ccccc1NC(=O)COc1ccc2c(c1)OCO2 do in these assays?
M1 ag: -4; M1 PAM parental: 8; CHO-K1 Ca antag: -10; CHRM1 PAM: 4; CHO-K1 Ca ag: 1; CHRM1 antagonist: 3

How did OC(CC#CCN1CCCCC1)(c1ccccc1)c1ccccc1 do in these assays?
M1 ag: -7; M1 PAM parental: 13; CHO-K1 Ca antag: -8; CHRM1 PAM: -29; CHO-K1 Ca ag: 2; CHRM1 antagonist: 97*

Results for COc1ccccc1CN1CCNC(=O)C1CC(=O)NCc1cn(C)nc1C (stereo not drawn) ?
M1 ag: -9; M1 PAM parental: 11; CHO-K1 Ca antag: -10; CHRM1 PAM: 12; CHO-K1 Ca ag: 2; CHRM1 antagonist: -5

How did S=c1[nH]nc(-c2cccs2)n1/N=C/c1c(Cl)cccc1Cl do in these assays?
M1 ag: 20*; M1 PAM parental: 21; CHO-K1 Ca antag: -15; CHRM1 PAM: 4; CHO-K1 Ca ag: 6; CHRM1 antagonist: 11

How did CCCC(C)c1nnc(NC(=O)C2CCCO2)s1 (stereo not drawn) do in these assays?
M1 ag: -12; M1 PAM parental: 6; CHO-K1 Ca antag: -14; CHRM1 PAM: -27; CHO-K1 Ca ag: 1; CHRM1 antagonist: 55*

Results for C[N+]1(CCCOC(=O)C2(c3ccccc3)CCCC2)CCOCC1 ?
M1 ag: -9; M1 PAM parental: -7; CHO-K1 Ca antag: 7; CHRM1 PAM: -23; CHO-K1 Ca ag: 0; CHRM1 antagonist: 100*

Results for CCC(=O)c1ccc(OCc2ccc(C(=O)c3ccccc3)cc2)cc1 ?
M1 ag: -3; M1 PAM parental: -9; CHO-K1 Ca antag: 11; CHRM1 PAM: -19; CHO-K1 Ca ag: 12; CHRM1 antagonist: 51*

What do the screens show for `COc1ccc(C(=O)C2CCCN(S(=O)(=O)c3ccc(C(C)=O)cc3)C2)c(C)c1` (stereo not drawn)?
M1 ag: 4; M1 PAM parental: -9; CHO-K1 Ca antag: 11; CHRM1 PAM: -19; CHO-K1 Ca ag: 16*; CHRM1 antagonist: 43*

What do the screens show for `Cc1ccc(NC(=O)CN2C(=O)N/C(=C\c3ccco3)C2=O)cc1`?
M1 ag: -3; M1 PAM parental: 1; CHO-K1 Ca antag: -2; CHRM1 PAM: 3; CHO-K1 Ca ag: 0; CHRM1 antagonist: -9

How did Nc1ccccc1S(=O)(=O)C(F)F do in these assays?
M1 ag: -1; M1 PAM parental: -1; CHO-K1 Ca antag: 8; CHRM1 PAM: 4; CHO-K1 Ca ag: 4; CHRM1 antagonist: 5

Source: PubChem BioAssay
